# Measurements taken from PubChem BioAssay.
# Active and inactive are the calls of the source. Unless noted, the rule behind the calls is not given here.
# Legend:
# [1] = compound effects on lung adenocarcinoma cell viability – A549, calcein-AM fluorescence, 48 h, basal, profiling panel (AID 1162); details: higher = more signal; note: test concentration not given here
# [2] = compound effects on differentiated 3T3-L1 adipocyte viability – cell-based, 3T3-L1 adipocytes, calcein-AM fluorescence, 48 h, basal, profiling panel (AID 1163); details: 3T3-L1 adipocytes viability, higher = more signal; note: test concentration not given here
# [3] = compound effects on hepatocellular carcinoma cell viability – HepG2, calcein-AM fluorescence, 48 h, basal, profiling panel (AID 1164); details: higher = more signal; note: test concentration not given here
# [4] = compound effects on multiple myeloma cell viability – MM1S, calcein-AM fluorescence, 48 h, basal, profiling panel (AID 1165); details: higher = more signal;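 note: viability of MM1S multiple myeloma cells under basal unstimulated conditions; test concentration not given here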
# [5] = calcein-AM signal in unstimulated myeloma cells – cell-based, calcein-AM fluorescence, 48 h, PK04 Diversity Set, profiling panel (AID 1166); details: RPMI8226 myeloma viability, higher = more signal;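 note: cells grown under basal conditions without added stimulus; test concentration not given here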
# [6] = JC-1 mitochondrial signal, unstimulated HepG2 cells – cell-based, JC-1 fluorescence, 24 h, 100 nL compound, profiling panel (AID 1167); details: HepG2 mitochondrial potential, higher = more signal; note: test concentration not given here
# [7] = JC-1 mitochondrial signal, unstimulated adipocytes – cell-based, JC-1 fluorescence, 3T3-L1 adipocytes, 24 h, 100 nL compound, profiling panel (AID 1168); details: JC-1 mitochondrial fluorescence, higher = more signal, called active from +8 up or from −8 down; note: test concentration not given here
# [8] = JC-1 mitochondrial signal, unstimulated myeloma cells – cell-based, JC-1 fluorescence, RPMI8226, 24 h, 100 nL compound, profiling panel (AID 1169); details: JC-1 mitochondrial potential fluorescence, higher = more signal; note: test concentration not given here
# [9] = JC-1 mitochondrial signal, unstimulated MM1S myeloma – cell-based, JC-1 fluorescence, 24 h, 100 nL compound, profiling panel (AID 1170); details: MM1S mitochondrial potential, higher = more signal; note: test concentration not given here
# [10] = resazurin metabolic signal in A549 cells – cell-based, resazurin fluorescence, 24 h, PK04 Diversity Set, profiling panel (AID 1171); details: A549 viability, higher = more signal, called active from +8 up or from −8 down; note: test concentration not given here
# [11] = resazurin metabolic signal in HepG2 cells – cell-based, resazurin fluorescence, 24 h, PK04 Diversity Set, profiling panel (AID 1172); details: HepG2 viability, higher = more signal; note: test concentration not given here
# [12] = budding yeast growth changes without added modifier – OD600, strain BY4716, 24 h, basal condition, primary screen (AID 1173); details: S. cerevisiae BY4716 growth, OD600, 24 h; higher = more signal, called active from +8 up or from −8 down
# [13] = viability profiling in MM1S myeloma cells – cell-based, resazurin fluorescence, basal, 24 h, PK04 Diversity Set, profiling panel (AID 1174); details: higher = more signal, called active from +8 up or from −8 down; note: test concentration not given here
# [14] = target: Dihydroorotate dehydrogenase (quinone), mitochondrial (Plasmodium falciparum (isolate 3D7)) (UniProt Q08210); assay: inhibition of P. falciparum DHODH – biochemical, C-terminal His tag, absorbance 600 nm, primary screen (AID 1175); details: PfDHODH enzyme, DCIP absorbance 600 nm; higher = more signal, called active from +8 up or from −8 down;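 note: recombinant parasite enzyme with a five histidine tag at its C terminus; test concentration not given here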
# Chain of Dihydroorotate dehydrogenase (quinone), mitochondrial (Plasmodium falciparum (isolate 3D7)) (Q08210 whole entry, looked up): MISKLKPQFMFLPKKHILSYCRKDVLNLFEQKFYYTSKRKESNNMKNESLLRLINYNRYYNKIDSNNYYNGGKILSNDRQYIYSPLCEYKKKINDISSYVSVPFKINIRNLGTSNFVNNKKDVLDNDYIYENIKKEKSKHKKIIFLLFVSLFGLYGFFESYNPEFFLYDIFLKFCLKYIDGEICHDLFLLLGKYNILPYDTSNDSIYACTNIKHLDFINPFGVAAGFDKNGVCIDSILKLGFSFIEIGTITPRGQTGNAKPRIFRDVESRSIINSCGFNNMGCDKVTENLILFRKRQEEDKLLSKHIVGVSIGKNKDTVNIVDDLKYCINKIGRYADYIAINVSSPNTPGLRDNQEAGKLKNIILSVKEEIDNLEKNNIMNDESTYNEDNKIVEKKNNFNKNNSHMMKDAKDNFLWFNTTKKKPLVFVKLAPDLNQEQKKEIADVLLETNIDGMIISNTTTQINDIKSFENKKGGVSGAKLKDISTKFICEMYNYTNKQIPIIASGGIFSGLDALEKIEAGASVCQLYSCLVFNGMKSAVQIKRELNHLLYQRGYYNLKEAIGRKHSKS
# [15] = inhibition of PAO1 biofilm formation – strain PAO1, LB-PBS medium, absorbance 600 nm, primary screen (AID 1176); note: test concentration not given here; details: P. aeruginosa PAO1 growth/biofilm, A600, 12 h; higher = more signal
# [16] = growth modulation of vineyard yeast isolate – strain RM11-1a, OD600, basal, 24 h, primary screen (AID 1177);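 note: cultures grown under basal conditions with no added stressor; test concentration not given here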; details: S. cerevisiae RM11-1a growth, OD600, 24 h; higher = more signal, called active from +8 up or from −8 down
# [17] = growth of efflux-deficient E. coli DRC39 – strain DRC39, OD650, 24 h, E. coli filamentation inducers, primary screen (AID 1178);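 note: growth measured as culture turbidity by optical density at 650 nm; test concentration not given here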; details: E. coli DRC39 acrAB, higher = more signal, called active from +8 up or from −8 down
# [18] = growth of efflux-deficient E. coli DRC39 – strain DRC39, OD650, 48 h, E. coli filamentation inducers, primary screen (AID 1179);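 note: screen aims at cell division blockers that make cells filament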; details: E. coli DRC39 delta-acrAB growth, higher = more signal, called active from +8 up or from −8 down
# [19] = viability profiling in RPMI8226 myeloma cells – cell-based, resazurin fluorescence, basal, 24 h, PK04 Diversity Set, profiling panel (AID 1180); details: higher = more signal;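 note: RPMI8826 multiple myeloma cell line at 5000 cells per well; test concentration not given here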
# [20] = target: E3 ubiquitin-protein ligase XIAP (Homo sapiens) (UniProt P98170); assay: small molecules binding XIAP protein – biophysical, small-molecule microarray, fluorescence 635 nm, primary screen (AID 1181); details: higher = more signal;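 note: score merges 667 nm emission and signal to noise over triplicate slides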
# Chain of E3 ubiquitin-protein ligase XIAP (Homo sapiens) (P98170 whole entry, looked up): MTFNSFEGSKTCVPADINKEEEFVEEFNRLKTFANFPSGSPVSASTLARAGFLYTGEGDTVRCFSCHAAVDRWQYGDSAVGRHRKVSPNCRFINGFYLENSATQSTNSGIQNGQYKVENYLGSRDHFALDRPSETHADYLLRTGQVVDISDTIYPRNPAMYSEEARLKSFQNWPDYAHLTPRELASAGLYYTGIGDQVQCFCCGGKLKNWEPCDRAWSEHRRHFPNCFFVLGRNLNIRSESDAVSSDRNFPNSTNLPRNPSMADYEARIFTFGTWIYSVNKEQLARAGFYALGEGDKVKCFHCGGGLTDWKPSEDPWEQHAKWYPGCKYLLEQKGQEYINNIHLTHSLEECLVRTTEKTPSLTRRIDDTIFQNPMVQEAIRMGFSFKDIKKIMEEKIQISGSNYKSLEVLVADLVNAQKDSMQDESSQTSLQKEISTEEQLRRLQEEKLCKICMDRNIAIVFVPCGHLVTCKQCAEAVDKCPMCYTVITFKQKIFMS
Structure (SMILES),z-score [1],z-score [2],z-score [3],z-score [4],z-score [5],z-score [6],z-score [7],z-score [8],z-score [9],z-score [10],z-score [11],z-score [12],z-score [13],composite z-score [14],z-score [15],z-score [16],z-score [17],z-score [18],z-score [19],composite z-score [20]
CCCCN1CC=CC23O[C@@H]4/C=C\CCC(C)OC(=O)C4[C@H]2C(=O)N(C(CO)C(C)C)[C@@H]3C1=O (stereo not given in full),0.0282,-0.21,0.519,1.61,-0.773,-0.403,-1.27 (inactive),0.0795,-0.676,-0.0227 (inactive),0.229,0.844 (inactive),0.382 (inactive),-1.29 (inactive),0.991 (inactive),0.164 (inactive),0.375 (inactive),0.156 (inactive),-0.0048,0.48
COc1cc(OC)c(C(O)C2C=CC3C(=O)N(c4ccccc4)C(=O)C3N2Nc2ccccc2)cc1Br (stereo not given),1.84,-1.48,0.0936,0.251,-0.562,-2.11,-0.602 (inactive),0.292,-0.761,0.439 (inactive),0.222,-11 (active),-1.14 (inactive),0.593 (inactive),0.475 (inactive),0.378 (inactive),-1.05 (inactive),-0.163 (inactive),-1.52,0.0967
[N-]=[N+]=NCc1ccccc1C[C@]1(C(N)=O)N=C(c2ccc(OCCCO)cc2)O[C@H]1c1ccccc1,-0.277,-0.0112,-0.284,-2.25,-1.04,-0.417,0.587 (inactive),-0.715,-0.464,0.004 (inactive),1,-0.198 (inactive),-0.726 (inactive),0.921 (inactive),-0.786 (inactive),1.4 (inactive),0.146 (inactive),0.98 (inactive),-0.581,0.1
COCCCNC(=O)[C@@]1(Cc2ccccc2CN=[N+]=[N-])N=C(c2ccc(OCCCO)cc2)O[C@H]1c1ccccc1,-1.15,0.759,-0.798,-2.93,-4.32,0.331,-0.00801 (inactive),-1.25,-0.69,0.385 (inactive),0.636,0.41 (inactive),-0.88 (inactive),1.22 (inactive),-0.317 (inactive),1.92 (inactive),1.28 (inactive),0.242 (inactive),-1.75,-0.052
OCC1CC(c2ccccc2)=NO1 (stereo not given),0.71,0.311,-0.0218,0.554,-0.676,0.883,-0.765 (inactive),0.527,-0.201,0.281 (inactive),-0.107,-1.09 (inactive),-0.85 (inactive),-0.17 (inactive),-0.201 (inactive),0.309 (inactive),-0.075 (inactive),0.194 (inactive),0.886,-0.158
COCCOC(=O)N1C(=O)[C@@]2(c3ccccc31)[C@H](C(=O)N1CCN(c3ncccn3)CC1)[C@H]1C(=O)O[C@H](c3ccccc3)[C@H](c3ccccc3)N1[C@@H]2c1ccc(O)cc1,-0.337,0.176,0.102,-1.41,-0.441,0.745,-0.107 (inactive),0.263,0.0963,1.19 (inactive),-0.0067,0.056 (inactive),0.439 (inactive),-0.437 (inactive),1.81 (inactive),0.953 (inactive),-0.612 (inactive),0.075 (inactive),0.434,-0.222
COCCOC(=O)N1C(=O)[C@@]2(c3cc(C#Cc4ccc(OC)cc4)ccc31)[C@H](c1ccc(O)cc1)N1[C@H](c3ccccc3)[C@H](c3ccccc3)OC(=O)[C@H]1[C@@H]2C(=O)N1CCCCCCC1,0.403,0.703,-0.261,-1.08,-1.29,-0.902,1.18 (inactive),-0.464,-0.414,-0.0155 (inactive),-0.113,0.603 (inactive),-0.431 (inactive),-0.15 (inactive),0.213 (inactive),0.266 (inactive),-0.551 (inactive),-0.341 (inactive),-0.332,-0.158
COC(=O)[C@@]1(Cc2ccc(F)cc2)[C@H]2c3cc(C(=O)N4CCCC4)n(CCc4ccc(O)c(O)c4)c3C[C@H]2CN1C(=O)c1ccccc1,0.863,-0.0428,0.609,-3.48,-4.2,0.54,-0.461 (inactive),-0.788,-1.59,0.0195 (inactive),-1.48,1.78 (inactive),-1.07 (inactive),-0.0926 (inactive),1.78 (inactive),1.78 (inactive),-0.265 (inactive),-0.177 (inactive),-0.795,0.32
CC(C)Cc1ccc(CN2CC[C@@H](NC(=O)Nc3ccccc3)C2)cc1,-4.11,-1.07,-4.91,-3.11,-4.03,-2.75,0.465 (inactive),-1.11,-3.26,-2.79 (inactive),-5.14,-17.3 (active),-9.38 (active),0.545 (inactive),0.294 (inactive),-4.95 (inactive),0.451 (inactive),-0.748 (inactive),-4.87,-0.209
C[N+](C)(C)CCCCCCNC(=O)[C@H]1C[C@H]2C(=O)NCC(=O)N2[C@H]1c1ccc(O)cc1,-0.93,-0.313,-0.799,-1.17,-0.121,-1.71,-0.159 (inactive),0.0729,-0.235,0.14 (inactive),0.767,-0.275 (inactive),-0.301 (inactive),-0.435 (inactive),0.823 (inactive),0.0387 (inactive),-0.298 (inactive),-0.785 (inactive),-0.116,0.175
COC(=O)C(CC#Cc1ccc2c(c1)[C@]1(C(=O)N2)[C@H](c2ccccc2OCCO)N2[C@H](c3ccccc3)[C@H](c3ccccc3)OC(=O)[C@H]2[C@@H]1C(=O)NC[C@H](O)c1ccccc1)C(=O)OC,1.24,-0.625,0.876,-3.38,-4.55,-1.12,1.01 (inactive),-1.11,-2.27,0.107 (inactive),-0.248,1.61 (inactive),-6.75 (inactive),-4.58 (inactive),2.09 (inactive),2.22 (inactive),0.405 (inactive),0.615 (inactive),-6.97,0.279
COCCOC(=O)N1C(=O)[C@@]2(c3cc(C#Cc4ccc(OC)cc4)ccc31)[C@H](c1ccccc1OCCO)N1[C@H](c3ccccc3)[C@H](c3ccccc3)OC(=O)[C@H]1[C@@H]2C(=O)N1CCCCCCC1,0.161,1.62,1.19,-0.248,-0.584,0.591,3.46 (inactive),-0.686,-1.16,0.375 (inactive),0.457,1.29 (inactive),0.0229 (inactive),-1.26 (inactive),3.49 (inactive),1.84 (inactive),-0.398 (inactive),0.118 (inactive),0.504,0.223
COC(=O)[C@@]1(Cc2ccccc2)[C@@H]2C(=CC(=O)[C@H]2CC(=O)C(=O)N(C)C)CN1C(=O)c1ccccc1,0.349,0.108,0.11,-2.52,-1.81,2.58,-0.0995 (inactive),-0.791,-2.68,-1.11 (inactive),-1.24,0.292 (inactive),-5.19 (inactive),-0.435 (inactive),-0.0856 (inactive),-0.224 (inactive),0.677 (inactive),-0.0631 (inactive),-5.21,0.0239
C=C(/C(=C/C[C@H](OC(C)=O)c1cccc(OCCO)c1)c1cnc2ccccc2c1)C(C)C,0.336,0.811,0.0181,-0.861,0.0738,1.28,0.224 (inactive),0.649,-0.105,0.236 (inactive),-0.196,0.644 (inactive),-0.0992 (inactive),-5.52 (inactive),-0.0099 (inactive),1.51 (inactive),0.636 (inactive),0.363 (inactive),0.573,-0.0773
O=C1N(Cc2ccccc2)c2ccccc2[C@@H]2OC(c3ccc(OCCCO)cc3)=N[C@]12Cc1ccccc1,-1.43,1.24,-1.98,-3.26,-4.42,-1.11,0.983 (inactive),-1.37,-0.884,-1.72 (inactive),-0.408,-0.87 (inactive),-3.68 (inactive),1.07 (inactive),1.25 (inactive),2.06 (inactive),1.29 (inactive),0.259 (inactive),-2.78,-0.0749
CCOC(=O)C1=CC[C@@H](c2cccc(Cl)c2)N(S(=O)(=O)c2ccc(C)cc2)C1,-0.236,0.472,0.46,-1.14,-0.789,0.584,1.34 (inactive),-0.043,-0.51,-0.617 (inactive),-0.36,0.255 (inactive),-0.347 (inactive),-1.54 (inactive),-0.405 (inactive),-0.188 (inactive),0.242 (inactive),1.2 (inactive),-0.277,-0.149
